# Whole data set: some 2,900 compounds, median “NF-kB SEAP reporter activity, fold change vs agonist alone” near 0.99, cut for the highest 2% near 2.6. The sample holds the highest values, similar compounds and a random draw of the others, so the mix is not that of the screen.
# Legend:
# [1] = system: RAW-Dual; test: NF-kB SEAP reporter activity, fold change vs agonist alone; cytotoxicity flag (confluency mask): not cytotoxic; higher = enhanced NF-kB activity
# In short: (§1)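 After 50 nL of library stock was delivered by pin tool to RAW-Dual macrophages (50,000 cells/well, DMEM, 384-well plates), a PRR agonist was added 1 h later and the plates were kept at 37 °C, 5% CO2. Twenty hours later, IRF was read from supernatant by QuantiLuc luminescence and NF-κB by QuantiBlue absorbance at 620 nm. Reporter activity is stated as fold change over agonist-alone wells. Wells with IncuCyte confluency under 70% of agonist controls in both mask sets were counted as cytotoxic.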
# [2] = system: RAW-Dual; test: NF-kB SEAP reporter activity, fold change vs agonist alone; higher = enhanced NF-kB activity
# In short: as §1
# [3] = system: RAW-Dual; test: NF-kB SEAP reporter activity, fold change vs agonist alone; cytotoxicity flag (confluency mask): cytotoxic (confluency <70% of control); higher = enhanced NF-kB activity
# In short: as §1
# [4] = agonist: ODN 1826 (TLR9) 0.5 ug/mL
# [5] = agonist: Pam2CSK4 (TLR2/6) 0.1 ug/mL
# [6] = agonist: Pam3CSK4 (TLR2/1) 0.1 ug/mL
# [7] = library stock concentration (final ~1000-fold dilution): 10 mM, cytotoxicity flag (confluency mask): not cytotoxic, agonist: Imiquimod (TLR7) […]
# [8] = library stock concentration (final ~1000-fold dilution): 10 mM, cytotoxicity flag (confluency mask): not cytotoxic, agonist: MPLA (TLR4) […]
# [9] = library stock concentration (final ~1000-fold dilution): 10 mM, cytotoxicity flag (confluency mask): cytotoxic (confluency <70% of control), agonist: MPLA (TLR4) […]
smiles,measurement,setting,value
CN(C)CCCSC(=N)N.Cl.Cl (library stock concentration (final ~1000-fold dilution): 10 mM),NF-kB SEAP reporter activity,[1]; agonist: LPS (TLR4) 0.1 ug/mL,1.14
same,NF-kB SEAP reporter activity,[1]; [4],0.97
same,NF-kB SEAP reporter activity,[1]; [5],1.01
same,NF-kB SEAP reporter activity,[1]; [6],0.975
CN(C)CCCSC(=N)N.Cl.Cl,NF-kB SEAP reporter activity,[2]; [7],0.831
same,NF-kB SEAP reporter activity,[2]; [8],0.973
CC(C)CC(NC(=O)C1OC1C(=O)O)C(=O)NCCCCNC(=N)N (configuration not stated),NF-kB SEAP reporter activity,[2]; [7],0.971
same,NF-kB SEAP reporter activity,[2]; [8],1.11
CC(C)CC(NC(=O)C1OC1C(=O)O)C(=O)NCCCCNC(=N)N (configuration not stated) (library stock concentration (final ~1000-fold dilution): 10 mM),NF-kB SEAP reporter activity,[1]; agonist: LPS (TLR4) 0.1 ug/mL,0.999
same,NF-kB SEAP reporter activity,[1]; [4],1.01
same,NF-kB SEAP reporter activity,[1]; [5],1.12
same,NF-kB SEAP reporter activity,[1]; [6],1.12
CC(=O)C(=O)Oc1ccccc1C(=O)O,NF-kB SEAP reporter activity,[2]; [7],1.46
same,NF-kB SEAP reporter activity,[2]; [8],1.68
CC(=O)C(=O)Oc1ccccc1C(=O)O (library stock concentration (final ~1000-fold dilution): 10 mM),NF-kB SEAP reporter activity,[1]; agonist: LPS (TLR4) 0.1 ug/mL,1.07
same,NF-kB SEAP reporter activity,[1]; [4],1.04
same,NF-kB SEAP reporter activity,[1]; [5],0.887
same,NF-kB SEAP reporter activity,[1]; [6],1.12
NNC(=O)c1ccncc1,NF-kB SEAP reporter activity,[2]; [7],0.948
same,NF-kB SEAP reporter activity,[2]; [8],1.05
NNC(=O)c1ccncc1 (library stock concentration (final ~1000-fold dilution): 10 mM),NF-kB SEAP reporter activity,[1]; agonist: LPS (TLR4) 0.1 ug/mL,1.22
same,NF-kB SEAP reporter activity,[1]; [4],1.05
same,NF-kB SEAP reporter activity,[1]; [5],1.09
same,NF-kB SEAP reporter activity,[1]; [6],1.05
O=S(=O)(N=Cc1c(O)ccc2ccccc12)c1cccs1,NF-kB SEAP reporter activity,[2]; [7],0.768
same,NF-kB SEAP reporter activity,[2]; [8],1.03
O=C(N/N=C/c1c(O)ccc2ccccc12)c1ccncc1 (library stock concentration (final ~1000-fold dilution): 10 mM),NF-kB SEAP reporter activity,[1]; agonist: LPS (TLR4) 0.1 ug/mL,2.18
same,NF-kB SEAP reporter activity,[1]; [4],2
same,NF-kB SEAP reporter activity,[1]; [5],1.15
same,NF-kB SEAP reporter activity,[1]; [6],1.92
O=C(N/N=C/c1c(O)ccc2ccccc12)c1ccncc1,NF-kB SEAP reporter activity,[2]; [7],2.57
same,NF-kB SEAP reporter activity,[2]; [8],1.75
O=S(=O)(N=Cc1c(O)ccc2ccccc12)c1cccs1 (library stock concentration (final ~1000-fold dilution): 10 mM),NF-kB SEAP reporter activity,[1]; agonist: LPS (TLR4) 0.1 ug/mL,1.28
same,NF-kB SEAP reporter activity,[1]; [4],0.662
same,NF-kB SEAP reporter activity,[1]; [5],1.04
same,NF-kB SEAP reporter activity,[1]; [6],0.853
Cl.c1ccc2c(-c3cnn4cc(-c5ccc(N6CCNCC6)cc5)cnc34)ccnc2c1,NF-kB SEAP reporter activity,"[2]; library stock concentration (final ~1000-fold dilution): 10 mM water, cytotoxicity flag (confluency mask): not cytotoxic, agonist: Imiquimod (TLR7) […]",0.986
same,NF-kB SEAP reporter activity,"[2]; library stock concentration (final ~1000-fold dilution): 10 mM water, cytotoxicity flag (confluency mask): not cytotoxic, agonist: MPLA (TLR4) […]",0.571
Cl.c1ccc2c(-c3cnn4cc(-c5ccc(N6CCNCC6)cc5)cnc34)ccnc2c1 (library stock concentration (final ~1000-fold dilution): 10 mM water),NF-kB SEAP reporter activity,[1]; agonist: LPS (TLR4) 0.1 ug/mL,0.64
same,NF-kB SEAP reporter activity,[1]; [4],0.253
same,NF-kB SEAP reporter activity,[1]; [5],0.171
same,NF-kB SEAP reporter activity,[1]; [6],0.354
CC(C)(C)C1NC(=O)OC2CCCC2OC/C=C/C(F)(F)c2nc3ccccc3nc2OC2CC(C(=O)NC3(C(=O)NS(=O)(=O)C4(C)CC4)CC3C(F)F)N(C2)C1=O (configuration not stated),NF-kB SEAP reporter activity,[2]; [7],2.27
same,NF-kB SEAP reporter activity,[2]; [8],2.15
C=CC1CC1(NC(=O)C1CC2CN1C(=O)C(C(C)(C)C)NC(=O)OC1CC1CCCCCc1nc3ccc(OC)cc3nc1O2)C(=O)NS(=O)(=O)C1CC1 (configuration not stated),NF-kB SEAP reporter activity,[2]; [7],1.3
same,NF-kB SEAP reporter activity,[2]; [8],1.22
C=CC1CC1(NC(=O)C1CC2CN1C(=O)C(C(C)(C)C)NC(=O)OC1CC1CCCCCc1nc3ccc(OC)cc3nc1O2)C(=O)NS(=O)(=O)C1CC1 (configuration not stated) (library stock concentration (final ~1000-fold dilution): 10 mM),NF-kB SEAP reporter activity,[1]; agonist: LPS (TLR4) 0.1 ug/mL,1.3
same,NF-kB SEAP reporter activity,[1]; [4],1.46
same,NF-kB SEAP reporter activity,[1]; [5],0.913
same,NF-kB SEAP reporter activity,[1]; [6],0.835
CC(C)(C)C1NC(=O)OC2CCCC2OC/C=C/C(F)(F)c2nc3ccccc3nc2OC2CC(C(=O)NC3(C(=O)NS(=O)(=O)C4(C)CC4)CC3C(F)F)N(C2)C1=O (configuration not stated) (library stock concentration (final ~1000-fold dilution): 10 mM),NF-kB SEAP reporter activity,[1]; agonist: LPS (TLR4) 0.1 ug/mL,1.29
same,NF-kB SEAP reporter activity,[1]; [4],2.62
same,NF-kB SEAP reporter activity,[1]; [5],0.986
same,NF-kB SEAP reporter activity,[1]; [6],2.09
CC(C)=CCCC(C)(OC1OC(CO)C(O)C(O)C1O)C1CCC2(C)C1C(O)CC1C3(C)CCC(O)C(C)(C)C3C(OC3OC(CO)C(O)C(O)C3OC3OCC(O)C(O)C3O)CC12C (configuration not stated) (library stock concentration (final ~1000-fold dilution): 10 mM),NF-kB SEAP reporter activity,[1]; agonist: LPS (TLR4) 0.1 ug/mL,0.93
same,NF-kB SEAP reporter activity,[1]; [4],1.02
same,NF-kB SEAP reporter activity,[1]; [5],0.792
same,NF-kB SEAP reporter activity,[1]; [6],0.975
CC(C)=CCCC(C)(OC1OC(CO)C(O)C(O)C1O)C1CCC2(C)C1C(O)CC1C3(C)CCC(O)C(C)(C)C3C(OC3OC(CO)C(O)C(O)C3OC3OCC(O)C(O)C3O)CC12C (configuration not stated),NF-kB SEAP reporter activity,[2]; [7],0.818
same,NF-kB SEAP reporter activity,[2]; [8],0.958
CS(=O)(=O)O.Fc1ccc(C2CCNCC2COc2ccc3c(c2)OCO3)cc1 (configuration not stated),NF-kB SEAP reporter activity,[2]; [9],1.43
CS(=O)(=O)O.Fc1ccc(C2CCNCC2COc2ccc3c(c2)OCO3)cc1 (configuration not stated) (library stock concentration (final ~1000-fold dilution): 10 mM),NF-kB SEAP reporter activity,[3]; agonist: LPS (TLR4) 0.1 ug/mL,1.08
same,NF-kB SEAP reporter activity,[3]; [4],0.542
same,NF-kB SEAP reporter activity,[3]; [5],0.486
same,NF-kB SEAP reporter activity,[3]; [6],0.425
Fc1ccc(Nc2nc(Nc3ccc(-c4nc5ccccc5[nH]4)cc3)nc(N3CCOCC3)n2)cc1 (library stock concentration (final ~1000-fold dilution): 10 mM),NF-kB SEAP reporter activity,[3]; agonist: LPS (TLR4) 0.1 ug/mL,0.621
same,NF-kB SEAP reporter activity,[3]; [4],0.452
same,NF-kB SEAP reporter activity,[3]; [5],0.212
same,NF-kB SEAP reporter activity,[3]; [6],0.25
Fc1ccc(Nc2nc(Nc3ccc(-c4nc5ccccc5[nH]4)cc3)nc(N3CCOCC3)n2)cc1,NF-kB SEAP reporter activity,"[2]; library stock concentration (final ~1000-fold dilution): 10 mM, cytotoxicity flag (confluency mask): cytotoxic (confluency <70% of control), agonist: Imiquimod (TLR7) […]",0.399
same,NF-kB SEAP reporter activity,[2]; [9],1.42
CCC(CC)(NC(=O)C(C)C)C(=O)NC(CCCNC(=N)N)C(=O)NC1(C(=O)NC(c2ccc(F)cc2)c2ccc(F)cc2)CCCC1 (configuration not stated),NF-kB SEAP reporter activity,[2]; [7],1.08
same,NF-kB SEAP reporter activity,[2]; [8],0.867
CCC(CC)(NC(=O)C(C)C)C(=O)NC(CCCNC(=N)N)C(=O)NC1(C(=O)NC(c2ccc(F)cc2)c2ccc(F)cc2)CCCC1 (configuration not stated) (library stock concentration (final ~1000-fold dilution): 10 mM),NF-kB SEAP reporter activity,[1]; agonist: LPS (TLR4) 0.1 ug/mL,0.847
same,NF-kB SEAP reporter activity,[1]; [4],0.788
same,NF-kB SEAP reporter activity,[1]; [5],0.957
same,NF-kB SEAP reporter activity,[1]; [6],0.971
